# Measured values taken from PubChem BioAssay (NCI).
# The panel holds about 83,000 compounds, 20% with a hit somewhere; the sample as a whole holds those more often.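 The endpoint reported here, percent growth, reads 100 for growth as untreated, 0 for no net growth and -100 for all cells dead.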 Unmarked numbers belong to inactive results. Activity calls are given as the source filed them. Rule for the calls: active = growth percent below 10; inactive = the rest.
# What was measured:
# Experiment in all cases: NCI-60 one-dose screen, 48 h (100 = growth as untreated, 0 = no growth, -100 = all killed)
# Details in all cases: 10 µM unless noted
# DU-145 prostate = system: DU-145 prostate
# K-562 leukemia = system: K-562 leukemia
# MALME-3M melanoma = system: MALME-3M melanoma
# MDA-MB-231 breast = system: MDA-MB-231 breast
# RXF 393 renal = system: RXF 393 renal
# SF-268 CNS = system: SF-268 CNS
# SF-295 CNS = system: SF-295 CNS
# SF-539 CNS = system: SF-539 CNS
# M14 melanoma = system: M14 melanoma
# HCT-15 colon = system: HCT-15 colon
# HT29 colon = system: HT29 colon
# SNB-75 CNS = system: SNB-75 CNS
# SNB-19 CNS = system: SNB-19 CNS
# PC-3 prostate = system: PC-3 prostate
# SK-MEL-5 melanoma = system: SK-MEL-5 melanoma
# UACC-62 melanoma = system: UACC-62 melanoma
# LOX IMVI melanoma = system: LOX IMVI melanoma
# SK-MEL-28 melanoma = system: SK-MEL-28 melanoma
# UACC-257 melanoma = system: UACC-257 melanoma
# U251 CNS = system: U251 CNS
Compound,growth (DU-145 prostate),growth (K-562 leukemia),growth (MALME-3M melanoma),growth (MDA-MB-231 breast),growth (RXF 393 renal),growth (SF-268 CNS),growth (SF-295 CNS),growth (SF-539 CNS),growth (M14 melanoma),growth (HCT-15 colon),growth (HT29 colon),growth (SNB-75 CNS),growth (SNB-19 CNS),growth (PC-3 prostate),growth (SK-MEL-5 melanoma),growth (UACC-62 melanoma),growth (LOX IMVI melanoma),growth (SK-MEL-28 melanoma),growth (UACC-257 melanoma),growth (U251 CNS)
Cn1ccnc1C(=O)/C=C/c1ccc(C(=O)Nc2nc3ccccc3[nH]2)cc1,-13.7% (active),2.24% (active),72.7%,19.3%,2.67% (active),40.2%,64.9%,9.47% (active),71.1%,24.3%,8.78% (active),-17% (active),41.1%,38.1%,83.1%,74.7%,11.5%,89.7%,–,–
CN1CCN(CCCOc2ccc3ncnc(Nc4ccc(OCc5cccc(F)c5)c(Cl)c4)c3c2)CC1,18.8%,-26.9% (active),-78.6% (active),-78.7% (active),-80.4% (active),-43% (active),-57.4% (active),-88.9% (active),-83.4% (active),-50.8% (active),-49.5% (active),65.1%,3.46% (active),-18.9% (active),-98.2% (active),-57.8% (active),-92.9% (active),-86.6% (active),–,–
Oc1c(N=Nc2nn[nH]n2)ccc2ccccc12,96.6%,97.2%,9.84% (active),60.4%,87.4%,93.8%,65.4%,95.3%,62.1%,68.2%,81.8%,143%,92.6%,67.6%,38.4%,77%,78%,94.6%,–,–
CCCCCc1c(C)[nH]c(/C=C2\N=C(c3ccc[nH]3)C=C2Oc2ccccc2)c1C,-68.1% [100 µM] (active),-43.8% [100 µM] (active),-44.7% [100 µM] (active),-94.1% [100 µM] (active),-57.2% [100 µM] (active),-60.8% [100 µM] (active),-57.7% [100 µM] (active),–,-96.7% [100 µM] (active),-99.5% [100 µM] (active),-56.9% [100 µM] (active),-62.1% [100 µM] (active),-95.2% [100 µM] (active),-21.6% [100 µM] (active),-61% [100 µM] (active),-92.3% [100 µM] (active),-90% [100 µM] (active),-95.1% [100 µM] (active),-66.9% [100 µM] (active),-99.6% [100 µM] (active)
O=C1Nc2ccc(Cl)cc2/C1=C/c1cccs1,105%,103%,95.9%,70.6%,94.3%,88.8%,94.3%,85.3%,101%,51.9%,110%,84.2%,84.3%,93.4%,85.7%,86%,86.7%,113%,–,–
CC(=O)/C(=C/c1ccc(Cl)cc1)C(=O)c1ccccc1,99.6%,61.8%,103%,96.1%,100%,82.8%,60.2%,101%,86%,79.3%,78.9%,81.6%,91.1%,68.5%,94.2%,82.1%,-43.9% (active),95.5%,–,–
O=C(Nc1nc(-c2ccc(Cl)cc2)cs1)c1cc(-c2ccc(Br)cc2)nc2ccc(Cl)cc12,55.6%,25.2%,44.6%,37.8%,98.6%,31.6%,91%,2.4% (active),-16.8% (active),10.8%,9.1% (active),32.7%,56%,40.2%,14%,42%,20.3%,52.9%,–,–
Cc1ccc(-c2c3c(N)nc(-c4ccncc4)nc3nc3c2c(C)nn3-c2ccccc2)cc1,32.6%,28.9%,-2.14% (active),21.4%,45.6%,37.8%,95%,11.3%,–,45%,21.8%,22.5%,88.4%,62.8%,55.3%,58.3%,8.73% (active),30.4%,–,–
COc1cc(-c2nc3nc4sc(C)c(C)c4c(=O)n3[nH]2)cc(OC)c1OC,99.7%,47%,59.6%,91.2%,78.9%,95.9%,60.5%,83.4%,78.2%,73.5%,82.3%,80.1%,92.9%,85.1%,55.3%,61.5%,81.7%,87.6%,–,–
O=C1/C(=C/c2cccc(Cl)c2)CCc2ccccc21,106%,46.4%,100%,98.9%,110%,99.4%,85.5%,103%,103%,–,91.2%,72.5%,87.1%,89.7%,101%,97.7%,90.9%,106%,–,–
c1cc[n+](Cc2ccnc3ccccc23)cc1,117%,71.3%,114%,98.9%,90.3%,106%,95.9%,89.3%,101%,64.3%,–,53.6%,103%,80.8%,107%,104%,90.8%,104%,–,–
OCCN1CCN(CCCN2c3ccccc3Sc3ccc(C(F)(F)F)cc32)CC1,58.8%,-55.8% (active),-66.6% (active),40.8%,28.2%,41%,-43% (active),33.4%,-80.9% (active),18.3%,-43% (active),46.3%,62.7%,20.4%,-93.3% (active),-55.5% (active),-41.6% (active),-86.6% (active),–,–
Cc1nn(-c2ccccc2)c2nc(N)c(C3=NCCO3)nc12,114%,102%,88.6%,87%,108%,111%,90.8%,99.6%,105%,98%,100%,73.1%,100%,81.4%,97.4%,96.5%,94.7%,103%,–,–
N=C1c2nc3n(c2C(=O)c2nc4n(c21)CCCCC4)CCCCC3,113%,102%,103%,117%,102%,108%,93.8%,105%,108%,–,106%,105%,113%,113%,88.7%,110%,92%,118%,–,–
COc1cc(/C(Cl)=C/C=C/C(=O)c2c(C)[n+]([O-])c3ccc(Cl)cc3[n+]2[O-])cc(OC)c1OC,67.8%,13.3%,65.7%,30.1%,47.9%,-20.1% (active),36.4%,24.3%,43.4%,–,14.1%,19.8%,51.2%,40%,14.2%,21.2%,-18.3% (active),33.5%,–,–
Cc1ccc(C(NC(=O)c2ccccc2)c2ccc3cccnc3c2O)cc1 (configuration not stated),20.7%,10.1%,19.9%,16.5%,41.8%,8.85% (active),10.3%,7.53% (active),-22.9% (active),28.9%,22.2%,33.3%,19.9%,26.1%,-42.3% (active),-8.42% (active),11.1%,30.8%,–,–
CCCCNCCCN(CCCC)CCCNCCCC,114%,102%,104%,90.1%,96.6%,110%,94.4%,103%,94.2%,93.2%,105%,110%,98.2%,90.4%,97.3%,96.5%,104%,99.6%,–,–
